Test results: the supplement of paper PMC9262897, “Low-cost anti-mycobacterial drug discovery using engineered E. coli” (Nature Communications, 2022)
Counter-ions that a name gives are not always drawn. ± gives the standard deviation of the averaged measurements.

Columns and labels:
Assay in all cases: growth (OD600 after 10 h); higher = more growth (less inhibition)
[1] = tested on: E. coli TESEC Alr+ wild-type control; details: compound 0.1 mM; raw OD600 reference: median of DMSO wells 0.241, cell-free background 0.041
Description: (§1)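 TESEC Mtb Alr E. coli, or the Alr+ wild-type control, in 384-well plates with Prestwick library compounds at 0.1 mM and 1% DMSO, across arabinose induction levels of 1E3 to 1E7 nM. Growth is read as OD600 after 10 h at 37 °C in triplicate biological replicates.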

E. coli TESEC Mtb Alr [2] = details: compound 0.1 mM
Description: as §1

E. coli TESEC Mtb Asd = details: compound 0.1 mM
Description: (§2)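 TESEC E. coli strains in which the native enzyme is deleted and replaced by arabinose-inducible Mtb Asd, DapB, CysH or TrpD, each grown in its selective medium. Strains were screened against the Prestwick library at 0.1 mM and 1% DMSO in 384-well format at low and high arabinose induction. Growth is read as OD600 after 10 h in triplicate.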

E. coli TESEC Mtb DapB = details: compound 0.1 mM
Description: as §2

[3] = tested on: E. coli TESEC Alr+ wild-type control; details: compound 0.1 mM; raw OD600 reference: median of DMSO wells 0.49, cell-free background 0.052
Description: (§3)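 TESEC Mtb Alr E. coli (ΔaraC ΔtolC ΔentC Δalr ΔdadX, arabinose-inducible Mtb Alr) or the Alr+ wild-type control strain, grown in defined M9-fructose medium without D-alanine in 96-well plates with Prestwick library compounds at 0.1 mM and 1% DMSO. Low Alr induction is 0.1 µM arabinose and high induction is 10 mM arabinose.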

E. coli TESEC Mtb Alr [4] = details: compound 0.1 mM; remark: listed apart in the source
Description: as §3

[5] = arabinose 1000 nM, raw OD600 reference: median of DMSO wells 0.294, cell-free background 0.041
[6] = arabinose 10000 nM, raw OD600 reference: median of DMSO wells 0.264, cell-free background 0.041
[7] = arabinose 100000 nM, raw OD600 reference: median of DMSO wells 0.201, cell-free background 0.041
[8] = arabinose 1000000 nM, raw OD600 reference: median of DMSO wells 0.193, cell-free background 0.041
[9] = arabinose 10000000 nM, raw OD600 reference: median of DMSO wells 0.146, cell-free background 0.041
[10] = arabinose induction (level): High, raw OD600 reference: median of DMSO wells 0.331, cell-free background 0.041
[11] = arabinose induction (level): Low, raw OD600 reference: median of DMSO wells 0.417, cell-free background 0.041
[12] = arabinose induction (level): High, raw OD600 reference: median of DMSO wells […], cell-free background 0.041
[13] = arabinose induction (level): Low, raw OD600 reference: median of DMSO wells 0.227, cell-free background 0.041
[14] = arabinose 100 nM, raw OD600 reference: median of DMSO wells 0.413, cell-free background 0.052
[15] = arabinose 10000000 nM, raw OD600 reference: median of DMSO wells […], cell-free background 0.052

Row | Structure (SMILES) | growth [1] | growth (E. coli TESEC Mtb Alr [2]; [5]) | growth (E. coli TESEC Mtb Alr [2]; [6]) | growth (E. coli TESEC Mtb Alr [2]; [7]) | growth (E. coli TESEC Mtb Alr [2]; [8]) | growth (E. coli TESEC Mtb Alr [2]; [9]) | growth (E. coli TESEC Mtb Asd; [10]) | growth (E. coli TESEC Mtb Asd; [11]) | growth (E. coli TESEC Mtb DapB; [12]) | growth (E. coli TESEC Mtb DapB; [13]) | growth [3] | growth (E. coli TESEC Mtb Alr [4]; [14]) | growth (E. coli TESEC Mtb Alr [4]; [15])
1 | CCCCOc1ccc(OCCCN2CCOCC2)cc1 [Pramoxine hydrochloride] | 0.199 ± 0.0084 | 0.268 ± 0.018 | 0.263 ± 0.011 | 0.195 ± 0.013 | 0.146 ± 0.0024 | 0.163 ± 0.0035 | 0.362 ± 0.03 | 0.403 ± 0.022 | 0.183 ± 0.014 | 0.226 ± 0.0093 | 0.425 ± 0.028 | 0.408 ± 0.0076 | 0.332 ± 0.011
2 | CN1[C@@H]2CC[C@H]1C[C@@H](OC(=O)c1c[nH]c3ccccc13)C2 [Tropisetron HCl] | 0.224 ± 0.0054 | 0.294 ± 0.0064 | 0.273 ± 0.0034 | 0.216 ± 0.036 | 0.177 ± 0.0038 | 0.158 ± 0.0026 | 0.305 ± 0.044 | 0.319 ± 0.034 | 0.219 ± 0.02 | 0.264 ± 0.05 | 0.53 ± 0.08 | 0.402 ± 0.012 | 0.359 ± 0.0044
3 | CC(=O)OCC(=O)[C@@]1(O)[C@H](C)C[C@H]2[C@@H]3CCC4=CC(=O)C=C[C@]4(C)[C@@]3(F)[C@@H](O)C[C@@]21C [Dexamethasone acetate] | 0.167 ± 0.006 | 0.239 ± 0.041 | 0.226 ± 0.007 | 0.192 ± 0.017 | 0.119 ± 0.0023 | 0.1362 ± 0.00044 | 0.226 ± 0.034 | 0.356 ± 0.056 | 0.171 ± 0.017 | 0.233 ± 0.03 | 0.477 ± 0.033 | 0.396 ± 0.011 | 0.234 ± 0.018
4 | CC(C)(C)NC[C@H](O)COc1ccccc1C1CCCC1 [Penbutolol sulfate] | 0.211 ± 0.0068 | 0.225 ± 0.0034 | 0.321 ± 0.0081 | 0.162 ± 0.011 | 0.128 ± 0.0083 | 0.142 ± 0.013 | 0.205 ± 0.028 | 0.295 ± 0.038 | 0.184 ± 0.013 | 0.207 ± 0.015 | 0.429 ± 0.019 | 0.412 ± 0.0049 | 0.261 ± 0.047
5 | CN(C)CCOC(C)(c1ccccc1)c1ccccn1 (stereo not drawn) [Doxylamine succinate] | 0.236 ± 0.0058 | 0.288 ± 0.016 | 0.249 ± 0.0028 | 0.19 ± 0.025 | 0.164 ± 0.0088 | 0.141 ± 0.0072 | 0.301 ± 0.028 | 0.374 ± 0.071 | 0.179 ± 0.019 | 0.206 ± 0.011 | 0.51 ± 0.06 | 0.41 ± 0.0066 | 0.353 ± 0.0099
6 | CC(C)c1ccc2oc3nc(N)c(C(=O)O)cc3c(=O)c2c1 [Amlexanox] | 0.158 ± 0.003 | 0.157 ± 0.015 | 0.307 ± 0.0078 | 0.157 ± 0.0046 | 0.248 ± 0.024 | 0.166 ± 0.011 | 0.3928 ± 0.003 | 0.23 ± 0.056 | 0.197 ± 0.0066 | 0.206 ± 0.036 | 0.416 ± 0.015 | 0.0761 ± 0.019 | 0.279 ± 0.018
7 | O=C1CCC(N2C(=O)c3ccccc3C2=O)C(=O)N1 (stereo not drawn) [Thalidomide] | 0.248 ± 0.0061 | 0.283 ± 0.0041 | 0.269 ± 0.014 | 0.204 ± 0.012 | 0.192 ± 0.0034 | 0.135 ± 0.0057 | 0.392 ± 0.098 | 0.461 ± 0.035 | 0.189 ± 0.016 | 0.24 ± 0.052 | 0.513 ± 0.072 | 0.424 ± 0.0084 | 0.346 ± 0.0072
8 | CCCNC(C)C(=O)Nc1ccccc1C (stereo not drawn) [Prilocaine hydrochloride] | 0.234 ± 0.0054 | 0.275 ± 0.011 | 0.264 ± 0.0046 | 0.1867 ± 0.0018 | 0.167 ± 0.0054 | 0.136 ± 0.0076 | 0.322 ± 0.093 | 0.408 ± 0.031 | 0.1776 ± 0.0016 | 0.209 ± 0.023 | 0.493 ± 0.068 | 0.427 ± 0.012 | 0.333 ± 0.008
9 | CC(C)OC(=O)CCC/C=C\C[C@@H]1[C@@H](CC[C@@H](O)CCc2ccccc2)[C@H](O)C[C@@H]1O [Latanoprost] | 0.0604 ± 0.0021 | 0.05 ± 0.0017 | 0.0396 ± 0.0001 | 0.0525 ± 0.00065 | 0.04007 ± 0.00012 | 0.0545 ± 0.0034 | 0.0525 ± 0.0016 | 0.05293 ± 0.00021 | 0.0594 ± 0.0031 | 0.0554 ± 0.0022 | 0.195 ± 0.059 | 0.314 ± 0.037 | 0.0658 ± 0.011
10 | CN(C)CCOC(c1ccccc1)c1ccccc1 [Diphenhydramine hydrochloride] | 0.2284 ± 0.002 | 0.296 ± 0.008 | 0.238 ± 0.0071 | 0.187 ± 0.013 | 0.151 ± 0.0087 | 0.148 ± 0.0063 | 0.194 ± 0.016 | 0.435 ± 0.016 | 0.195 ± 0.021 | 0.24 ± 0.051 | 0.495 ± 0.051 | 0.408 ± 0.0097 | 0.307 ± 0.029
11 | CC(=O)N(CC(O)CO)c1c(I)c(C(=O)NCC(O)CO)c(I)c(C(=O)NCC(O)CO)c1I (stereo not drawn) [Iohexol] | 0.242 ± 0.011 | 0.285 ± 0.0098 | 0.276 ± 0.0072 | 0.221 ± 0.043 | 0.195 ± 0.004 | 0.1422 ± 0.0012 | 0.35 ± 0.046 | 0.414 ± 0.056 | 0.195 ± 0.014 | 0.201 ± 0.02 | 0.512 ± 0.11 | 0.418 ± 0.01 | 0.343 ± 0.022
12 | CCOc1cc(CC(=O)N[C@@H](CC(C)C)c2ccccc2N2CCCCC2)ccc1C(=O)O [Repaglinide] | 0.185 ± 0.0042 | 0.199 ± 0.0075 | 0.26 ± 0.024 | 0.175 ± 0.0084 | 0.174 ± 0.0073 | 0.155 ± 0.01 | 0.282 ± 0.03 | 0.247 ± 0.032 | 0.168 ± 0.014 | 0.201 ± 0.031 | 0.482 ± 0.005 | 0.4 ± 0.0047 | 0.306 ± 0.014
13 | NC(=O)c1cnccn1 [Pyrazinamide] | 0.244 ± 0.0055 | 0.284 ± 0.01 | 0.267 ± 0.0063 | 0.208 ± 0.03 | 0.185 ± 0.007 | 0.14 ± 0.0018 | 0.289 ± 0.057 | 0.382 ± 0.11 | 0.195 ± 0.029 | 0.209 ± 0.019 | 0.538 ± 0.071 | 0.421 ± 0.013 | 0.366 ± 0.015
14 | CCC1(c2ccccc2)NC(=O)N(C)C1=O (stereo not drawn) [Mephenytoin] | 0.249 ± 0.0037 | 0.299 ± 0.0081 | 0.287 ± 0.011 | 0.201 ± 0.014 | 0.204 ± 0.013 | 0.152 ± 0.0052 | 0.235 ± 0.029 | 0.328 ± 0.072 | 0.184 ± 0.013 | 0.24 ± 0.037 | 0.501 ± 0.091 | 0.427 ± 0.0055 | 0.31 ± 0.011
15 | O=C(O)CN(CCN(CC(=O)O)CC(=O)O)CCN(CC(=O)O)CC(=O)O [Pentetic acid] | 0.049 ± 0.00062 | 0.0429 ± 0.00085 | 0.03913 ± 0.00012 | 0.04467 ± 5.8e-05 | 0.0427 ± 0.00091 | 0.0607 ± 0.00086 | 0.115 ± 0.02 | 0.0868 ± 0.024 | 0.0936 ± 0.0035 | 0.0709 ± 0.0042 | 0.0804 ± 0.0038 | 0.0559 ± 0.0086 | 0.061 ± 0.001
16 | C=C1c2cccc(O)c2C(O)=C2C(=O)[C@]3(O)C(O)=C(C(N)=O)C(=O)[C@@H](N(C)C)[C@@H]3[C@@H](O)[C@H]12 [Methacycline hydrochloride] | 0.0468 ± 0.0013 | 0.0453 ± 0.00098 | 0.0468 ± 0.0019 | 0.0492 ± 0.0052 | 0.0489 ± 0.0047 | 0.0481 ± 0.0026 | 0.05743 ± 0.00057 | 0.0548 ± 0.0016 | 0.0592 ± 0.0012 | 0.0603 ± 0.0025 | 0.0598 ± 0.0011 | 0.0587 ± 0.0009 | 0.066 ± 0.0023
